Calls of active or inactive are those of the source. The rule behind the calls is not given here.
tested on: HIV-1 nucleocapsid protein NCp7 (binding to TG oligonucleotide); experiment: HIV Nucleocapsid (AID 346); details: HIV-1 NC / fluorescein-TGTGTGTG probe, fluorescence polarization;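 note: potency is for inhibitors that block NC binding and lower polarization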
Summary of the method: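 Reagents dispensed (10 nM TG4xF, 100 nM HIV-1 NC), plates spun, compounds pin-transferred, then incubated 1 hr at room temperature before FP imaging. Buffer: Hepes pH 7.5, 250mM NaCl, 1uM ZnCl2, 100 uM TCEP, 5 mM 2-mercaptoethanol.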
Potency is the fitted concentration of half-maximal effect.

Structure (SMILES)	Potency
c1ccc(CNc2ncnc3ccc(-c4ccoc4)cc23)cc1	> 20 µM (inactive)
CN(C)c1ncc2ncc(=O)n(C[C@H]3CCCO3)c2n1	> 20 µM (inactive)
O=C(c1cnccn1)N1CCC[C@@]2(CCN(c3cccc(-c4ccccc4)c3)C2)C1	> 20 µM (inactive)
O=C(c1ccncc1)N1CCC[C@@]2(CCN(c3ccncc3)C2)C1	> 20 µM (inactive)
CN(C)C(=O)c1ccc(-c2cncnc2N2CCNCC2)cc1	> 20 µM (inactive)
COc1ccc2[nH]cc(CCNc3ncncc3-c3ccoc3)c2c1	> 20 µM (inactive)
O=C(Nc1cccc(F)c1)N1CCC2(CC1)CCN(C(=O)c1cccc(F)c1)CC2	> 20 µM (inactive)
O=C(Nc1cccc(F)c1)N1CC2(CCN(C(=O)c3cnccn3)CC2)C1	> 20 µM (inactive)
COc1ncc2nc(-c3ccc(Cl)cc3)c(=O)n(C)c2n1	> 20 µM (inactive)
COCCn1c(=O)c(CCc2ccccc2)nc2cnc(Nc3ccccc3)nc21	> 20 µM (inactive)
COc1ccc(CNc2cc(-c3ccoc3)ncn2)c(OC)c1	> 20 µM (inactive)
CS(=O)(=O)Nc1cccc(-c2ccc3ncnc(NCCN4CCOCC4)c3c2)c1	> 20 µM (inactive)
Cc1cccc(CNc2ncnc3ccc(-c4ccc(C(=O)N(C)C)cc4)cc23)c1	> 20 µM (inactive)
COCCn1c(=O)c(CCc2ccccc2)nc2cnc(Oc3ccc(OC)cc3)nc21	> 20 µM (inactive)
CCNc1ncc2nc(-c3ccccc3)c(=O)n(Cc3cccs3)c2n1	> 20 µM (inactive)
COc1ccc2[nH]cc(CCNc3ncnc4ccc(-c5ccccc5C#N)cc34)c2c1	> 20 µM (inactive)
FC(F)(F)c1ccccc1-c1cc(N2CCNCC2)ncn1	> 20 µM (inactive)
O=C(Nc1cccc(F)c1)N1CC[C@@]2(CCCN(C(=O)c3ccncc3)C2)C1	> 20 µM (inactive)
COc1cccc(-c2nc(NCc3cccnc3)c3ccccc3n2)c1	> 20 µM (inactive)
COc1ccc(Oc2ncc3ncc(=O)n(-c4ccc(OC)cc4)c3n2)cc1	> 20 µM (inactive)

Structure (SMILES)	Potency
c1cncc(-c2nccc(NCc3cccs3)n2)c1	> 20 µM (inactive)
COc1ccc(-c2nc3cnc(OC)nc3n(Cc3cccc(OC)c3)c2=O)cc1	> 20 µM (inactive)
Cc1noc(C)c1-c1cncnc1Nc1ccccc1	> 20 µM (inactive)
COc1cccc(Cn2c(=O)c(-c3ccc(F)cc3)nc3cnc(OC)nc32)c1	> 20 µM (inactive)
O=C(c1cnccn1)N1CCC2(CCCN(C(c3ccccc3)c3ccccc3)C2)CC1	> 20 µM (inactive)
COc1cccc(-c2nccc(-n3ccnc3)n2)c1	> 20 µM (inactive)
COCCNc1ncnc2ccc(-c3ccccc3OC)cc12	> 20 µM (inactive)
O=C(Nc1cccc(F)c1)N1CC2(CCN(C(=O)c3ccncc3)CC2)C1	> 20 µM (inactive)
COc1ncc2nc(-c3ccc(F)cc3)c(=O)n(-c3ccccc3)c2n1	> 20 µM (inactive)
CCNc1ncc2nc(-c3ccccc3)c(=O)n(Cc3cccc(OC)c3)c2n1	> 20 µM (inactive)
COC(=O)N1CCC2(CCCN(C(=O)Nc3ccccc3)C2)CC1	> 20 µM (inactive)
N#Cc1cccc(-c2nc(NCCN3CCOCC3)c3ccccc3n2)c1	> 20 µM (inactive)
COc1ccc(NC(=O)N2CCCC3(CCN(C(=O)c4cccn4C)CC3)C2)cc1	> 4 µM (inactive)
O=C(Nc1ccccc1)N1CC[C@@]2(CCCN(C(=O)c3cc(C(F)(F)F)cc(C(F)(F)F)c3)C2)C1	> 20 µM (inactive)
O=C(c1cnccn1)N1CCC[C@@]2(CCN(c3ncccn3)C2)C1	> 20 µM (inactive)
COC(=O)N1CCC2(CC1)CN(C(=O)Nc1cccc(F)c1)C2	> 20 µM (inactive)
COc1ccc(Oc2ncc3nc(-c4cccs4)c(=O)n(-c4ccccc4)c3n2)cc1	> 20 µM (inactive)
Clc1ccccc1-c1nc(NCc2cccs2)c2ccccc2n1	> 20 µM (inactive)
CC(C)CN1CCCC2(CCN(C(=O)c3cc(C(F)(F)F)cc(C(F)(F)F)c3)CC2)C1	> 20 µM (inactive)
CN(C)C(=O)c1ccc(-c2nccc(NCc3ccccc3)n2)cc1	> 20 µM (inactive)

Reference: PubChem BioAssay (NCATS)
